Screens as filed in PubChem BioAssay.
12-LOX inh: inhibitors of human 12S-lipoxygenase ALOX12. 580,000 compounds, 1.1% hits. P18054. purified 12hLO, xylenol orange hydroperoxide absorbance. Potency, µM (top dose mostly 108 µM), for inactives: top-dose activity change, negative = inhibition, hits mostly inhibitors; note: % is set by controls: 0 for no effect and ±100 for the full control effect
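Purified human 12hLO (150 nM final) in 25 mM Hepes, 0.01% Triton X-100, pH 7.0 was preincubated 15 min at room temperature with compound. Then 40 uM arachidonic acid was added, 30 min. Hydroperoxide was read by Fe-XO absorbance ratio 573/405 nm.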
Sfp PPTase inh: blocks B. subtilis Sfp PPTase activity | Biochemical Sfp PPTase activity, qHTS | Potency, µM, without a hit: largest response in the series, negative = inhibition, usual class: inhibitors | AID 1490 | Q9F4F7 | 310,000 compounds, 3.5% hits;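 note: the enzyme is Sfp with the accession as filed and its product quenches rhodamine fluorescence; 0% = enzyme reaction without inhibitor and -100% = no enzyme wells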
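Sfp 15 nM + cpd, 15 min RT; start w/ rhodamine-CoA 5 uM, BHQ-2-YbbR 12.5 uM (final); 50 mM Hepes pH 7.6, 10 mM MgCl2, 0.01% NP-40, 0.01% BSA; read 525/598 nm at 0 and 30 min.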
G9a inh: inhibitors of human histone lysine methyltransferase G9a. Q96KQ7. G9a H3K9 monomethylation, AlphaScreen, 2 h. Potency, µM (top dose mostly 102 µM), without a hit: at the highest dose activity, negative = inhibition, most hits filed as inhibitors. 350,000 compounds, 8.8% hits; note: % is set by controls: 0 for no effect and ±100 for the full control effect; nearly all actives have a fitted effect of over 75% in size
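Methyltransferase reactions run at room temperature for 2 h (20 nM enzyme, 500 nM biotin-H3K9 peptide, 20 uM SAM) after a 15 min compound preincubation; product detected by AlphaScreen beads and anti-H3K9me1 antibody.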
HP1b binding inh: inhibitors of HP1-beta chromodomain binding to methylated histone tails. AlphaScreen HP1-beta / biotin-H3K9me3 peptide binding. P83916. Potency, µM (series often up to 114 µM), for the others: at the top dose activity change, negative = inhibition, most hits filed as inhibitors. 390,000 compounds, 0.56% hits; note: nearly all actives have a fitted effect of over 70% in size
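HP1-beta protein (50 nM final) preincubated 30 min at room temperature with biotinylated H3(1-18)K9me3 peptide (50 nM) in PBS pH 7.4, 0.01% Tween-20, then compound added for 30 min. AlphaScreen streptavidin donor/nickel chelate acceptor beads (10 ug/mL final), 30 min dark, luminescence read.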
JMJD2A Tudor inh: inhibitors of human JMJD2A Tudor domain | AlphaScreen JMJD2A-Tudor / H3K4me3 peptide binding | 390,000 compounds, 4.4% hits | AID 504339 | Potency, µM (titrated, usually from 114 µM), for inactives: at the top dose activity change, negative = inhibition, usual class: inhibitors; note: % is set by controls: 0 for no effect and ±100 for the full control effect; nearly all actives have a fitted effect of over 50% in size
BAZ2B block: inhibitors of human BAZ2B bromodomain | Q9UIF8 | AlphaScreen BAZ2B-H3K14Ac peptide displacement | Potency, µM (series often up to 114 µM), for the others: at the top dose activity change, negative = inhibition, hits mostly inhibitors | 360,000 compounds, 4.4% hits | AID 504333; note: % is set by controls: 0 for no effect and ±100 for the full control effect; nearly all actives have a fitted effect of over 60% in size
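Complex of BAZ2B and biotin-H3K14Ac (50 nM apiece) forms over 30 min at RT, then faces library compounds up to 110 uM for another 30 min; AlphaScreen beads added, 20 min dark incubation, luminescence read.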
Numbers without * were called inactive; ! = not confirmed by another sample; [ ] = another dose, or the depositor's remark. Hits are enriched below; roughly 8.7% of the tested compounds scored in any of these assays. Calls come from the whole dose curve; as a rule, active = well fitted curve in the direction sought with a large enough effect; inconclusive = small, poorly fitted or top-dose-only effect, or another doubt; inactive = no such curve, though single readings can be large; an effect the other way counts as inactive or inconclusive. Potency is the fitted concentration of half-maximal effect.

`COc1ccccc1OC(C)C(=O)Nc1ccc2c(c1)OCCO2` (configuration not stated) gave 12-LOX inh -5.5%, Sfp PPTase inh 15.3%, G9a inh 31.6µM*, HP1b binding inh -14.1%, JMJD2A Tudor inh -17.9% and BAZ2B block -3.9%.
For COCCn1c(SCC(=O)NCC(c2ccccc2)N(C)C)nc2sc3c(c2c1=O)CCC3 (configuration not stated) the results were 12-LOX inh 7.8%, HP1b binding inh 12.6% and JMJD2A Tudor inh -19.9%.
Nc1nc2c(s1)C(=O)CC(c1ccccc1)C2 (configuration not stated) was read as 12-LOX inh 368.2%, Sfp PPTase inh 44.7µM*, G9a inh 9.6%[12.7 µM], HP1b binding inh 42.4%, JMJD2A Tudor inh -19.5% and BAZ2B block 7.3%.
`Cn1c(=O)c2nc(SCC(=O)O)n(Cc3ccccc3)c2n(C)c1=O` gave 12-LOX inh -8.4%.
For O=C(CCCC(=O)Nc1cccc(Br)c1)N/N=C/c1cc([N+](=O)[O-])ccc1O the results were 12-LOX inh inconclusive, Sfp PPTase inh 22.9%, HP1b binding inh 27.0%, JMJD2A Tudor inh inconclusive and BAZ2B block 1.1%.
O=C(NCc1ccc(N2CCOCC2)cc1)c1cc[nH]c1C1CCCNC1 (configuration not stated) was read as 12-LOX inh 35.6%.
For CCN1CCOC(=O)C1CC(=O)Nc1cc(C)ccc1OC (configuration not stated) the results were 12-LOX inh -4.2%, G9a inh 10µM*, HP1b binding inh 19.8%, JMJD2A Tudor inh -16.8% and BAZ2B block -4.9%.
COc1ccccc1/C=C1/SC(=S)N(C(C)C(=O)NC2C=CS(=O)(=O)C2)C1=O (configuration not stated) was read as 12-LOX inh inconclusive, Sfp PPTase inh -6.6%, G9a inh 44.7µM*, HP1b binding inh 36.6%, JMJD2A Tudor inh 6.2% and BAZ2B block -27.9%.
`O=C(OCc1cccc(F)c1)c1ccc(Cl)c(S(=O)(=O)N2CCCC2)c1` gave 12-LOX inh -13.4%.
Screening CCOCC(=O)Nc1cccc(-c2nc3cccnc3s2)c1C returned 12-LOX inh 17.9%[57.4 µM], Sfp PPTase inh 7.6%, G9a inh 4.0%, HP1b binding inh 43.7%, JMJD2A Tudor inh -8.3% and BAZ2B block 5.1%.
`CCCOc1ccc(Cn2c(SCC(=O)NC(C)(C)C)nc3c(sc4ncccc43)c2=O)cc1` gave 12-LOX inh 0.7%.
For CCn1c(CSc2nnc(-c3ccncc3)n2CCOC)nc2cc(C(=O)O)ccc21 the results were 12-LOX inh inconclusive, Sfp PPTase inh -2.6%, G9a inh -32.1%, HP1b binding inh 35.7%, JMJD2A Tudor inh 3.1% and BAZ2B block -21.8%.
Screening CC1CCN(CCCCOc2cccc(C(C)C)c2)CC1 returned 12-LOX inh inconclusive, Sfp PPTase inh -7.9%, G9a inh 39.8µM*, HP1b binding inh -28.6%, JMJD2A Tudor inh 56.2µM* and BAZ2B block inconclusive.
Screening N#Cc1ccc(-c2nc(C3CC(=O)N(c4ccc(Cl)cc4)C3)no2)cc1 (configuration not stated) returned 12-LOX inh 12.6µM*.
`CC1=CC(C)(C)n2c(O)c(N=N)c3cc(C)cc1c32` gave 12-LOX inh -19.8%, Sfp PPTase inh -12.2%, G9a inh inconclusive, HP1b binding inh inconclusive, JMJD2A Tudor inh 50.1µM* and BAZ2B block 44.7µM*.
`CN(Cc1ccccc1)Cc1nc2c(n1Cc1ccccc1)C(=O)N(Cc1ccccc1C#N)CCN2` gave 12-LOX inh 24.1%.
`O=C(N/N=C/c1ccccc1O)c1cc(=O)[nH]c2ccccc12` gave Sfp PPTase inh 7.8%, G9a inh 1.2%[59 µM] and BAZ2B block 50.1µM*.
`N#Cc1cc2c(nc1SCc1ccccc1)CCC2` gave 12-LOX inh -0.9%, Sfp PPTase inh 12.4%, G9a inh inconclusive, HP1b binding inh 18.5%, JMJD2A Tudor inh -6.6% and BAZ2B block 0.9%.
CC(C)CCN1CC2(CCCN(S(=O)(=O)N3CCOCC3)C2)CCC1=O (configuration not stated) was read as 12-LOX inh 1.1%.
CCN(CC)S(=O)(=O)c1ccc(C(=O)NCCCn2ccnc2)cc1 was read as 12-LOX inh -17.4%, Sfp PPTase inh 23.8%, G9a inh 11.6%, HP1b binding inh 41.5%, JMJD2A Tudor inh 7.8%[57.1 µM] and BAZ2B block 0.5%.
For COc1ccc(-c2cnc(C)o2)cc1S(=O)(=O)Nc1ccc(C)c(F)c1 the results were 12-LOX inh 50.1µM*!, G9a inh -6.2%[59 µM], HP1b binding inh -9.5%, JMJD2A Tudor inh -32.8% and BAZ2B block inconclusive.
For CSc1ccc(CN2CCCN(C)CC2)cc1 the results were 12-LOX inh inconclusive, Sfp PPTase inh -4.5%, G9a inh 10µM*, HP1b binding inh inconclusive, JMJD2A Tudor inh 12.6µM* and BAZ2B block 56.2µM*.
Screening Cc1ccc(C2(C)NC(=O)N(CC(=O)Nc3nc(-c4ccccn4)cs3)C2=O)cc1 (configuration not stated) returned 12-LOX inh inconclusive, G9a inh -2.4%[0.501 µM], HP1b binding inh 31.6µM*, JMJD2A Tudor inh 39.8µM* and BAZ2B block 79.4µM*.
`COc1nccnc1NS(=O)(=O)c1ccc(NC(=S)NC(=O)c2cccc(F)c2)cc1` gave 12-LOX inh inconclusive, Sfp PPTase inh 3.2%, G9a inh inconclusive, HP1b binding inh -28.8%, JMJD2A Tudor inh inconclusive and BAZ2B block inconclusive.
`COc1cc(OC)c(C2CC(=O)N3CN(c4ccccc4)CSC3=C2C#N)cc1OC` (configuration not stated) gave 12-LOX inh 2.82µM*, Sfp PPTase inh 3.16µM*, G9a inh 3.16µM*, HP1b binding inh inconclusive, JMJD2A Tudor inh 5.62µM* and BAZ2B block 25.1µM*.
COc1cc(/C=C2\C(=O)N(c3ccc(NC(C)=O)cc3)N=C2c2ccccc2)ccc1O was read as 12-LOX inh inconclusive, Sfp PPTase inh 11.3%, G9a inh 44.7µM*, HP1b binding inh inconclusive, JMJD2A Tudor inh 39.8µM* and BAZ2B block 35.5µM*.
Screening Cc1ccc(-c2noc([C@@H]3C[C@@H](O)CN3Cc3ccccc3O)n2)cc1F returned 12-LOX inh 31.6µM*.
Screening CCCCCNc1ncnc2c1CN(c1ccc(OC)cc1)C(=O)CN2C returned 12-LOX inh -19.7%.
For Cc1ccc(S(=O)(=O)N2CCN(C)CC2)cc1[N+](=O)[O-] the results were 12-LOX inh 14.8%, Sfp PPTase inh 1.7%, G9a inh -34.7%[59 µM], HP1b binding inh 21.6%, JMJD2A Tudor inh -17.3% and BAZ2B block -6.1%.
`CCCCn1c(O)c(C2=Nc3ccccc3SC(c3ccc(O)cc3)C2)c(=O)[nH]c1=O` (configuration not stated) gave 12-LOX inh 28.2µM*.
`Cc1ccc(S(=O)(=O)[C@H]2CS(=O)(=O)C[C@@H]2N2CCN(c3ncccn3)CC2)cc1` gave 12-LOX inh -9.8%.
`COc1nccnc1NS(=O)(=O)c1ccc(NC(=S)NC(=O)c2ccc(F)cc2)cc1` gave 12-LOX inh 35.5µM*, Sfp PPTase inh 50.1µM*, G9a inh inconclusive, HP1b binding inh -12.5%, JMJD2A Tudor inh -29.1% and BAZ2B block -38.7%.
For CSc1ncccc1C(=O)OCC(=O)c1cc(C)n(CC2CCCO2)c1C (configuration not stated) the results were 12-LOX inh 3.3%, Sfp PPTase inh -1.9%, G9a inh inconclusive, HP1b binding inh inconclusive, JMJD2A Tudor inh inconclusive and BAZ2B block -28.9%.
